Measurements taken from ChEMBL document CHEMBL1961873, “Compounds: GSK PKIS; Assays: Nanosyn kinase panel” (2012).

Assays:
[1] = target: Sphingosine kinase 1 (Homo sapiens) (UniProt Q9NYA1); settings: at 1 µM;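 also: mean SPHK1 inhibition value reported from the GSK PKIS kinase panel screen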
[2] = target: T1, Sphingosine kinase 2 (Homo sapiens) (UniProt Q9NRA0); settings: at 0.1 µM
T1 sequence (whole entry): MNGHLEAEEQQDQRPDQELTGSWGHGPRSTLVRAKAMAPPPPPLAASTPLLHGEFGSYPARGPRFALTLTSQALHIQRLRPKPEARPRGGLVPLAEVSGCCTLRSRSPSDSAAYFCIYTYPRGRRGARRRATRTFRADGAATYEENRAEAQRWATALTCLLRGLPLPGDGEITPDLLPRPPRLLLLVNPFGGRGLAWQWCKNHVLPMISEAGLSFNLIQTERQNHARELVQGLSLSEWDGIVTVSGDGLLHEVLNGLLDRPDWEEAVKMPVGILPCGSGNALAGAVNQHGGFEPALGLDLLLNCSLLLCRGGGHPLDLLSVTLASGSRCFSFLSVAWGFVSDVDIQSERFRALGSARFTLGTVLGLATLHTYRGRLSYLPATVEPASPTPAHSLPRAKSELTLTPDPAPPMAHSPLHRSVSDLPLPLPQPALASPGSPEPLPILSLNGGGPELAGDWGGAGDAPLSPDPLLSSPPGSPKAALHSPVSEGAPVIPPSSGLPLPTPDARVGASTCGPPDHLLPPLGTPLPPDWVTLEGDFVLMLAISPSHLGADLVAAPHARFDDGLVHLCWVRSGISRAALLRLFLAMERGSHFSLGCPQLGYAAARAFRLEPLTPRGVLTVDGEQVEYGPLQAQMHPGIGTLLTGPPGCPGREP

[3] = target: T1, Sphingosine kinase 2 (Homo sapiens); settings: at 1 µM
[4] = target: Casein kinase II subunit alpha (Homo sapiens) (UniProt P68400); settings: at 0.1 µM
[5] = target: Casein kinase II subunit alpha (Homo sapiens) (UniProt P68400); settings: at 1 µM
[6] = target: T2, Inhibitor of nuclear factor kappa-B kinase subunit alpha (Homo sapiens) (UniProt O15111); settings: at 0.1 µM
T2 sequence (whole entry): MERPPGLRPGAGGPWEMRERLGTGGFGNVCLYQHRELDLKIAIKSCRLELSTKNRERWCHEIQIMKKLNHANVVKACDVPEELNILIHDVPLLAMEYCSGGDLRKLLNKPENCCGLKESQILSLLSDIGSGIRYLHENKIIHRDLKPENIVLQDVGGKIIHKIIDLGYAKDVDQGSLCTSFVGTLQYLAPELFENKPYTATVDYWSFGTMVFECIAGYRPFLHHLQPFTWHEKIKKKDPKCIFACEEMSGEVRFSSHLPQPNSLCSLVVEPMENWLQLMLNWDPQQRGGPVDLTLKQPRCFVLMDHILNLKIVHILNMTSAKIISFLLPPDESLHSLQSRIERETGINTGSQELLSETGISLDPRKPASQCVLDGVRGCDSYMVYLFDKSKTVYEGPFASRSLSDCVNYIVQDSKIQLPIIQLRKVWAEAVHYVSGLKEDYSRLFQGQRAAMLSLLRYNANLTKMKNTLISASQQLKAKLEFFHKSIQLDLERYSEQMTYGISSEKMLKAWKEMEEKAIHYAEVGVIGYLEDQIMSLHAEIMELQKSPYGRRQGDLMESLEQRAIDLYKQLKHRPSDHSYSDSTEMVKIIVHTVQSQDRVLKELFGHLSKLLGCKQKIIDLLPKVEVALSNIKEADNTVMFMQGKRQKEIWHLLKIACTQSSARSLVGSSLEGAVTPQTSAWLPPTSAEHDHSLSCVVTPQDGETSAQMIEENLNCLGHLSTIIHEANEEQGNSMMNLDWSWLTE

[7] = target: T2, Inhibitor of nuclear factor kappa-B kinase subunit alpha (Homo sapiens); settings: at 1 µM
[8] = target: T3, Inhibitor of nuclear factor kappa-B kinase subunit beta (Homo sapiens) (UniProt O14920); settings: at 0.1 µM
T3 sequence (whole entry): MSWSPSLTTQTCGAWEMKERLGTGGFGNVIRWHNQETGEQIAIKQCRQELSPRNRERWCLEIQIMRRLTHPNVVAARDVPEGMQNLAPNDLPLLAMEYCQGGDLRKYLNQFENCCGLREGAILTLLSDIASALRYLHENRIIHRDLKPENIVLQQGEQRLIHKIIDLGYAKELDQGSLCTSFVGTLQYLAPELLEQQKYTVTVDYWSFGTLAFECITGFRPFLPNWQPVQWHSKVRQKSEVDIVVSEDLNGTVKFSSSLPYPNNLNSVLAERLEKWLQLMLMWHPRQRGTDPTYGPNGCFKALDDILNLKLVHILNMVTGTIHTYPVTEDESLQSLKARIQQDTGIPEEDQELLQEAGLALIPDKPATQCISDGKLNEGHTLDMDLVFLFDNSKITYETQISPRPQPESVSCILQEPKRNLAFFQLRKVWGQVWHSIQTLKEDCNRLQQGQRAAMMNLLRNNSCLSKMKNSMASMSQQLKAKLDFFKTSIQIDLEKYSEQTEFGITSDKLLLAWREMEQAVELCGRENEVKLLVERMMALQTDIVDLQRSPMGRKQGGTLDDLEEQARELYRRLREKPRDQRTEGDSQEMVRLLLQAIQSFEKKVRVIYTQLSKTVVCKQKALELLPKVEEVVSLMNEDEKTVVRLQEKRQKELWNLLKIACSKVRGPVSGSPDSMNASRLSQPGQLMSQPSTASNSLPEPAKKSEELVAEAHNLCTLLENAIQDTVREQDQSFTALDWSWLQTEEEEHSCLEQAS

[9] = target: T3, Inhibitor of nuclear factor kappa-B kinase subunit beta (Homo sapiens); settings: at 1 µM
[10] = target: T4, Inhibitor of nuclear factor kappa-B kinase subunit epsilon (Homo sapiens) (UniProt Q14164); settings: at 0.1 µM
T4 sequence (whole entry): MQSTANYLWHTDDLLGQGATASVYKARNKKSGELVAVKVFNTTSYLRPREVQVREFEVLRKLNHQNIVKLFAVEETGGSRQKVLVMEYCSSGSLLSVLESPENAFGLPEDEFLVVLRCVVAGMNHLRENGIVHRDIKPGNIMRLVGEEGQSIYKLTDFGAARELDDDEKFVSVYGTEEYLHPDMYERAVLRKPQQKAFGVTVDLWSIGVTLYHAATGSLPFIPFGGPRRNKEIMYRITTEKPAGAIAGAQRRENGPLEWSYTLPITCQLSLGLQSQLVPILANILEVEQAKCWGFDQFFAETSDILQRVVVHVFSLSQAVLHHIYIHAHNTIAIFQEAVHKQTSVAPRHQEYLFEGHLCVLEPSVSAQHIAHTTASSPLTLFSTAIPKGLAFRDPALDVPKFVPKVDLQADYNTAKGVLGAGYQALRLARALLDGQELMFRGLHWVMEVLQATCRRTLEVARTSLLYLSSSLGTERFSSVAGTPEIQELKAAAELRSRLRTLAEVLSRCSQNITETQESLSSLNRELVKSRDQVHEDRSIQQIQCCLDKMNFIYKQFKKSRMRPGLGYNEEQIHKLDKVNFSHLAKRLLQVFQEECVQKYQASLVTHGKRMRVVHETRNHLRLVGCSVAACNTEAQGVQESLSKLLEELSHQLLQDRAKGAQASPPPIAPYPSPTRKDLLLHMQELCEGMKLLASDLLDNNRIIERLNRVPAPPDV

[11] = target: T4, Inhibitor of nuclear factor kappa-B kinase subunit epsilon (Homo sapiens); settings: at 1 µM
[12] = target: T5, Serine/threonine-protein kinase Nek1 (Homo sapiens) (UniProt Q96PY6); settings: at 0.1 µM
T5 sequence (whole entry): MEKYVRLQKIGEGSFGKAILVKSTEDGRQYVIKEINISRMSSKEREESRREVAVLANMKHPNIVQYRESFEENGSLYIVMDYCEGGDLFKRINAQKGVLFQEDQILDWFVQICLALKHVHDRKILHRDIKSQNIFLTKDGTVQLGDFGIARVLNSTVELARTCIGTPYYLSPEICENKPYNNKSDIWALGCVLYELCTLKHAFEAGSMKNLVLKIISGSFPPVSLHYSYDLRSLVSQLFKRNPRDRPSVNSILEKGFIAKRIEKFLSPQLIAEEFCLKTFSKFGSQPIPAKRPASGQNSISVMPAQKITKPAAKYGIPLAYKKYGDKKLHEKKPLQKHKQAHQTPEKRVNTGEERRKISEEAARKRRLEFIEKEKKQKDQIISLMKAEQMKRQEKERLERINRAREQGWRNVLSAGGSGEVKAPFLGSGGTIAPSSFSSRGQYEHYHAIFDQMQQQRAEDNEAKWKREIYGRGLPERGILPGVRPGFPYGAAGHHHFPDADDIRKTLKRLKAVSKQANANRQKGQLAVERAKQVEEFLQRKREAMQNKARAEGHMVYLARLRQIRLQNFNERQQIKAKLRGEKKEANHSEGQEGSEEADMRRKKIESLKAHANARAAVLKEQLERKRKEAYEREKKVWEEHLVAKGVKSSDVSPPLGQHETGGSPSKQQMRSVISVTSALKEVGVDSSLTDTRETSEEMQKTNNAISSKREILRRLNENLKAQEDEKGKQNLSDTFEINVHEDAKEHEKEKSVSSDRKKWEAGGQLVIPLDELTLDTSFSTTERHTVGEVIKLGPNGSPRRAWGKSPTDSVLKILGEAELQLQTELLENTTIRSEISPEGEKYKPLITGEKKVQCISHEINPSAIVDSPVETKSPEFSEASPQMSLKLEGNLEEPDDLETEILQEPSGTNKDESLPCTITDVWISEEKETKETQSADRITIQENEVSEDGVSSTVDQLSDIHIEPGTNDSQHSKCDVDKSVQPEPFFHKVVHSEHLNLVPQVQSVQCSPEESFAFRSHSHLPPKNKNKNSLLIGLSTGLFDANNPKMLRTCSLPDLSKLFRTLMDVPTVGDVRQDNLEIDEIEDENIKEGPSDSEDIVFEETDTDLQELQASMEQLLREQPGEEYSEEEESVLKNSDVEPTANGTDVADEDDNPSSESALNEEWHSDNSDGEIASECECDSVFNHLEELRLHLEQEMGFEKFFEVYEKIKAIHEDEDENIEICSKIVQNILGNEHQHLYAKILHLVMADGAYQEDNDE

[13] = target: T5, Serine/threonine-protein kinase Nek1 (Homo sapiens); settings: at 1 µM
[14] = target: T6, Serine/threonine-protein kinase Nek2 (Homo sapiens) (UniProt P51955); settings: at 0.1 µM
T6 sequence (whole entry): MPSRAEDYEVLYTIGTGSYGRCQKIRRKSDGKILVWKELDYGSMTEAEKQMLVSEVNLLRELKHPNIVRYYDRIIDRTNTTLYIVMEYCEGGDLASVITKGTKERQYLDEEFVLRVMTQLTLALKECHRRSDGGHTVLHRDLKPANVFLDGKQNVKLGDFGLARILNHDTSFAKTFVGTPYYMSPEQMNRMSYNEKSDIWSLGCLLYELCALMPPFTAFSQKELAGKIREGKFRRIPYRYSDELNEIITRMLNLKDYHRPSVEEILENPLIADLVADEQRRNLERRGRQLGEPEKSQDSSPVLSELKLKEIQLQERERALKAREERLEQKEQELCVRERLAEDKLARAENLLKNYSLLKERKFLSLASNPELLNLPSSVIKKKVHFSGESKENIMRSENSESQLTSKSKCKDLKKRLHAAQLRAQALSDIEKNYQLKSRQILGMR

[15] = target: T6, Serine/threonine-protein kinase Nek2 (Homo sapiens); settings: at 1 µM
[16] = target: Serine/threonine-protein kinase Nek6 (Homo sapiens) (UniProt Q9HC98); settings: at 0.1 µM
[17] = target: Serine/threonine-protein kinase Nek6 (Homo sapiens) (UniProt Q9HC98); settings: at 1 µM
[18] = target: Serine/threonine-protein kinase Nek7 (Homo sapiens) (UniProt Q8TDX7); settings: at 0.1 µM
[19] = target: Serine/threonine-protein kinase Nek7 (Homo sapiens) (UniProt Q8TDX7); settings: at 1 µM
[20] = target: T7, Serine/threonine-protein kinase Nek9 (Homo sapiens) (UniProt Q8TD19); settings: at 0.1 µM;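 also: reported value is the mean percent inhibition of NEK9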
T7 sequence (whole entry): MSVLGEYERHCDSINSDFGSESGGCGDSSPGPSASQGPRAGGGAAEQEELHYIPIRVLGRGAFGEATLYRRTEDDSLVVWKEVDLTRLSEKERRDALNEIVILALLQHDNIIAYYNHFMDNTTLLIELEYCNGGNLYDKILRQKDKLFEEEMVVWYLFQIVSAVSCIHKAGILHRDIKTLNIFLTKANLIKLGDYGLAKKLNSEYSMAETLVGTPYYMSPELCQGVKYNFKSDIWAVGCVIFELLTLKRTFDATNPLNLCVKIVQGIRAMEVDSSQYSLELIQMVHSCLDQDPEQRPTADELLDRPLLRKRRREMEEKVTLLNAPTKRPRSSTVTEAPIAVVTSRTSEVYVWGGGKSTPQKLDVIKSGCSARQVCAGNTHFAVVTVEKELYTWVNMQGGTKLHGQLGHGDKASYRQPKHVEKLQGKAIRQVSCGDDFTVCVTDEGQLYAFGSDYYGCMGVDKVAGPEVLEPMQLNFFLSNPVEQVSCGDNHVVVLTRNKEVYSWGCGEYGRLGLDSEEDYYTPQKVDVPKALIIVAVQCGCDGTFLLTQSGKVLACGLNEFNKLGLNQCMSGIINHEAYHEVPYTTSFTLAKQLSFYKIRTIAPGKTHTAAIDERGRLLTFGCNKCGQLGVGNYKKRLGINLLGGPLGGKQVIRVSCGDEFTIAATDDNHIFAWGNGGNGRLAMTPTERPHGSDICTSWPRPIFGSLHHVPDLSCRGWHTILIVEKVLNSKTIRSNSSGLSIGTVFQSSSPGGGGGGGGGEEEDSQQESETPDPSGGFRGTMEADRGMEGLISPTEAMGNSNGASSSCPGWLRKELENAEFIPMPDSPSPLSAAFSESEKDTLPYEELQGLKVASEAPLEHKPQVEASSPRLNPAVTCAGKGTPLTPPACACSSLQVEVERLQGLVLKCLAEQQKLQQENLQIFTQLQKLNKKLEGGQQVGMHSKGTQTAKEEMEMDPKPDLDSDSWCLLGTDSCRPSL

Sequence of Serine/threonine-protein kinase Nek6 (Homo sapiens) (Q9HC98 whole entry): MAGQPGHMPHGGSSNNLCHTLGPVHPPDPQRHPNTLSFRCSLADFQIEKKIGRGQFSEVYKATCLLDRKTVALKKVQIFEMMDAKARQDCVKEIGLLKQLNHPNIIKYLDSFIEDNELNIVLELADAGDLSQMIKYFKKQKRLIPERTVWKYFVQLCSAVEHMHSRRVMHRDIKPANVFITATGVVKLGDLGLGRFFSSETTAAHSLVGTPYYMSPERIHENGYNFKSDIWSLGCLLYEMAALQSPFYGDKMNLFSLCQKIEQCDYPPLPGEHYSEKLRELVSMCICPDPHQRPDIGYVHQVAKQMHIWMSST
Sequence of Serine/threonine-protein kinase Nek7 (Homo sapiens) (Q8TDX7 whole entry, looked up): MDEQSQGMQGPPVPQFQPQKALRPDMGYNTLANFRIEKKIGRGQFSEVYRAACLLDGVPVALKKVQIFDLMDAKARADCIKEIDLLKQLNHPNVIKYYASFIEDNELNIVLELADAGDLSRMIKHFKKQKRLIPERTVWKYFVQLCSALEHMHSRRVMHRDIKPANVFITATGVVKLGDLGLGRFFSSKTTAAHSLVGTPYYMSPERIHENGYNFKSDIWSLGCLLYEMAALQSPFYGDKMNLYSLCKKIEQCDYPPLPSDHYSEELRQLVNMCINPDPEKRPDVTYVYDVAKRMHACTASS
Sequence of Casein kinase II subunit alpha (Homo sapiens) (P68400 whole entry, looked up): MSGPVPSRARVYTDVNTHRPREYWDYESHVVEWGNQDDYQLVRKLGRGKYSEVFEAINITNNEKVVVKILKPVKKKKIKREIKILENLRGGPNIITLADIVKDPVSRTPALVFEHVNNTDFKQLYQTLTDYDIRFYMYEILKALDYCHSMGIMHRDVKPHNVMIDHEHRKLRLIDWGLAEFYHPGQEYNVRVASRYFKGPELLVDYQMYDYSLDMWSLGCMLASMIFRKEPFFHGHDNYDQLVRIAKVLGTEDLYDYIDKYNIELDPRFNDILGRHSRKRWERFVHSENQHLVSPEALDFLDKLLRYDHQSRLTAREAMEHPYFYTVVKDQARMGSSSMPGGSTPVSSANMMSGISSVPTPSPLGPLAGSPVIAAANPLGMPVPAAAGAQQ
Sequence of Sphingosine kinase 1 (Homo sapiens) (Q9NYA1 whole entry): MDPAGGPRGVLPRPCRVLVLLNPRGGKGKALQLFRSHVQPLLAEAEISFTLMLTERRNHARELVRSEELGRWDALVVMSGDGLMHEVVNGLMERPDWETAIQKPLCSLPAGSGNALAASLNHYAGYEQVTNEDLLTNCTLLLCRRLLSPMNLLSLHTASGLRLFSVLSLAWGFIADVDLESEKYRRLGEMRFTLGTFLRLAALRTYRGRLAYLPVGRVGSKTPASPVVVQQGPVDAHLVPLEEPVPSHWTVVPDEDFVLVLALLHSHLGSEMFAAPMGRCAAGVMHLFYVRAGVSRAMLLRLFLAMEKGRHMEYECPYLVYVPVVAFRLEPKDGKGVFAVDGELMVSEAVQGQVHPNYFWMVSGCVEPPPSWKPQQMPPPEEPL

Row | Compound | inhibition [1] | inhibition [2] | inhibition [3] | inhibition [4] | inhibition [5] | inhibition [6] | inhibition [7] | inhibition [8] | inhibition [9] | inhibition [10] | inhibition [11] | inhibition [12] | inhibition [13] | inhibition [14] | inhibition [15] | inhibition [16] | inhibition [17] | inhibition [18] | inhibition [19] | inhibition [20]
1 | CC(C)=Cc1cccc2c1/C(=N/Nc1ccc(S(N)(=O)=O)cc1)C(=O)N2 | 3.96% | 0.66% | 0.76% | 1.84% | 10.6% | 3.49% | 3% | 1.01% | 2.88% | 5.72% | 21.9% | 0.48% | 2.3% | -1.83% | -0.31% | 1.86% | 0.97% | -1.18% | -0.48% | 4.67%
2 | COc1ccccc1Nc1ncc(-c2ccccc2)o1 | -6.75% | -0.59% | -0.16% | 6.18% | 8.04% | 10.7% | 9.03% | 9.9% | 9.61% | 9.49% | 7.83% | 3.62% | 3% | 6.46% | 6.16% | 0.52% | 1.67% | 2.39% | 5.45% | 5.2%
